Test results as given in PubChem BioAssay.
Activity calls are given as the source filed them.

Key:
[1] = system: Plasmodium falciparum Sir2 (PF13_0152, Sir2A); experiment: pfSir2 binders on small-molecule microarrays, primary screen, biochemical, small-molecule microarray, 635 nm fluorescence (AID 1098); settings: small-molecule microarray binding, fluorescence 635 nm; higher = more signal;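 further: score merges spot fluorescence intensity with its signal-to-noise ratio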
[2] = small-molecule microarray binders of probe aDKK1, primary screen, biochemical, biotinylated probe, 635/667 nm fluorescence (AID 1099); settings: higher = more signal;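 further: score merges 667nm spot fluorescence with signal to noise across triplicate slides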
[3] = small-molecule microarray binders of probe aCHRDL2, primary screen, biochemical, biotinylated probe, 635/667 nm fluorescence (AID 1100); settings: higher = more signal
[4] = splicing luciferase reporter signal modulators, primary screen, spliceosome inhibition project, cell-based, HEK293, splice +/- reporter (AID 1101); settings: luminescence, 24 h, higher = more signal, called active from +8 up or from −8 down;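 further: HEK293 cells carrying a splicing-competent luciferase reporter gene; test concentration not given here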
[5] = molecular target: Fibroblast growth factor 10 (Homo sapiens) (UniProt O15520); experiment: FGF10 binders on small-molecule microarrays, primary screen, biochemical, small-molecule microarray, 635 nm fluorescence (AID 1102); settings: FGF10 binding, fluorescence 635 nm, higher = more signal
Chain of Fibroblast growth factor 10 (Homo sapiens) (O15520 whole entry, looked up): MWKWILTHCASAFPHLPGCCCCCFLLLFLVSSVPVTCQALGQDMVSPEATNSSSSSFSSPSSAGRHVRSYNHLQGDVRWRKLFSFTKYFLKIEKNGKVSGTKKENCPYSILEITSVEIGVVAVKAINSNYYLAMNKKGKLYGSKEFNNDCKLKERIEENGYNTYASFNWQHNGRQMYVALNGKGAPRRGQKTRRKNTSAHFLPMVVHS

[6] = system: glycogen synthase kinase-3 (GSK3A per assay name; protocol says GSK3B); experiment: GSK3 binders on small-molecule microarrays, primary screen, biochemical, small-molecule microarray, 635 nm fluorescence, GSK3A (AID 1103); settings: small-molecule microarray binding, fluorescence 635 nm; higher = more signal; further: the record names both GSK3A and GSK3B
[7] = molecular target: Epidermal growth factor receptor (Homo sapiens) (UniProt P00533); experiment: EGFR binders on small-molecule microarrays, primary screen, biochemical, small-molecule microarray, 635 nm fluorescence (AID 1104); settings: EGFR binding, higher = more signal;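 further: score merges 667 nm emission intensity with spot signal to noise over triplicate slides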
Chain of Epidermal growth factor receptor (Homo sapiens) (P00533 whole entry, looked up): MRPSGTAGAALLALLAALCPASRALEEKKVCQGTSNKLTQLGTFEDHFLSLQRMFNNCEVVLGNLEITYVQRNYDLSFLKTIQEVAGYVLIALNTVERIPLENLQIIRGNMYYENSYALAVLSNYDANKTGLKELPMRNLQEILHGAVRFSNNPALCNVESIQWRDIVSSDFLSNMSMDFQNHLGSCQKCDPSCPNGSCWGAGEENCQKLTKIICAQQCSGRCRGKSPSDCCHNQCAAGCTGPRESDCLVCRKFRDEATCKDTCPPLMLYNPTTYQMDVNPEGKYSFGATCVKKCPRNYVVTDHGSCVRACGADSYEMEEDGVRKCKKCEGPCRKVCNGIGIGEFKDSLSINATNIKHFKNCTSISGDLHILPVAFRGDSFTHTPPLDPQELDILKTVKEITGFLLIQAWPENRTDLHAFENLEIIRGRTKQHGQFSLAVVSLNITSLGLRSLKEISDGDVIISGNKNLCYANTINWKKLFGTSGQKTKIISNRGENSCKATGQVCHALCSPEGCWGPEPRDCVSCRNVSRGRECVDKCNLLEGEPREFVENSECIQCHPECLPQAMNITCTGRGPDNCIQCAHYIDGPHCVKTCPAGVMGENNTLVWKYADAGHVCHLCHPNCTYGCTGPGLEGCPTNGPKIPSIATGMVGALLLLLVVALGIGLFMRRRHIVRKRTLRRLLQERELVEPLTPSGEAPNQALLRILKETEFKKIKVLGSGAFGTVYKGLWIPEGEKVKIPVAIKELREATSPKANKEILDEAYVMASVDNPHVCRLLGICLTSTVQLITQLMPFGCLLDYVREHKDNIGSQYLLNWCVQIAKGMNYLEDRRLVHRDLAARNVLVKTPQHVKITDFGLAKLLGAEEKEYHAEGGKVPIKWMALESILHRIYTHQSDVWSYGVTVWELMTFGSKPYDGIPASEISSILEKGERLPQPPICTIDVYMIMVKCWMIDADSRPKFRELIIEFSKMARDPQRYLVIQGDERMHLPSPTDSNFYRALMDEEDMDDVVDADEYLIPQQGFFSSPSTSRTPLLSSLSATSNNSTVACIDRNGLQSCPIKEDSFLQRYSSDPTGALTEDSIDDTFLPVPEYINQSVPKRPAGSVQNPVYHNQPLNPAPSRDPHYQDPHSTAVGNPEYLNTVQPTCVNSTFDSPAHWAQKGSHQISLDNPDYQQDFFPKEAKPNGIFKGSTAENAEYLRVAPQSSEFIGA

[8] = molecular target: Follistatin-related protein 3 (Homo sapiens) (UniProt O95633); experiment: FSTL3 binders on small-molecule microarrays, primary screen, biochemical, small-molecule microarray, 635 nm fluorescence (AID 1105); settings: FSTL3 binding, higher = more signal;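 further: score merges emission near 667 nm and signal to noise per printed spot across three slides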
Chain of Follistatin-related protein 3 (Homo sapiens) (O95633 whole entry, looked up): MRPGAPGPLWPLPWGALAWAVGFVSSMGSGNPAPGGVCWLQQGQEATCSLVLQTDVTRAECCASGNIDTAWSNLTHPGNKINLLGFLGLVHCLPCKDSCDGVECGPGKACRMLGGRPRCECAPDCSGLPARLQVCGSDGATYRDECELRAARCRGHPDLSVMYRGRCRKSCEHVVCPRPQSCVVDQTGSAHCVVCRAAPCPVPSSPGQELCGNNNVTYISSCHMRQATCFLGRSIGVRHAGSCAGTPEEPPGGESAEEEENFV

[9] = molecular target: Dickkopf-related protein 1 (Homo sapiens) (UniProt O94907); experiment: DKK1 binders on small-molecule microarrays, primary screen, biochemical, small-molecule microarray, 635 nm fluorescence scan (AID 1106); settings: DKK1 binding, higher = more signal;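 further: score merges emission near 667 nm with signal to noise over three replicate slides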
Chain of Dickkopf-related protein 1 (Homo sapiens) (O94907 whole entry, looked up): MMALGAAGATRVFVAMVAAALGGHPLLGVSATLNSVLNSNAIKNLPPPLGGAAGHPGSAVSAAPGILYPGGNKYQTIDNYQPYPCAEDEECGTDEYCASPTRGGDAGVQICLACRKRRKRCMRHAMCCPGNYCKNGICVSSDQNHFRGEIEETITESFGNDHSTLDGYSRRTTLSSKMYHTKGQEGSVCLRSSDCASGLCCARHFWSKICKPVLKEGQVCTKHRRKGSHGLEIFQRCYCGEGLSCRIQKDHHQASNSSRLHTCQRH

[10] = system: Inhibin beta A chain (activin A); experiment: INHBA (activin A) binders on microarrays, primary screen, biochemical, small-molecule microarray, 635 nm fluorescence scan (AID 1107); settings: small-molecule microarray binding, higher = more signal;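 further: mouse activin A protein probed at 4.33 µg/mL on printed slides; score merges bound-protein fluorescence near 667 nm with spot signal-to-noise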
[11] = system: Human papillomavirus type 1a protein E7 (residues 44-93); experiment: HPV1a E7 fragment binders on microarrays, primary screen, biochemical, small-molecule microarray, residues 44-93, 635 nm fluorescence (AID 1108); settings: small-molecule microarray binding, fluorescence 635 nm; higher = more signal;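 further: E7 fragment applied at 1 µg/mL in TBST for 1 h at 4 C; score combines spot fluorescence with its signal to noise ratio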
[12] = modulators of HCV replicon luciferase signal, primary screen, HCV replication inhibitor project, Huh7 cells, luciferase reporter (AID 1109); settings: 48 h, higher = more signal;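 further: huh7 hepatoma cells harbouring a luciferase neomycin HCV replicon reporter; luciferase luminescence as measure of HCV replicon replication; test concentration not given here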
[13] = molecular target: Left-right determination factor 2 (Homo sapiens) (UniProt O00292); experiment: LEFTY2 binders on small-molecule microarrays, primary screen, biochemical, small-molecule microarray, 635 nm fluorescence scan (AID 1110); settings: LEFTY2 binding, higher = more signal
Chain of Left-right determination factor 2 (Homo sapiens) (O00292 whole entry, looked up): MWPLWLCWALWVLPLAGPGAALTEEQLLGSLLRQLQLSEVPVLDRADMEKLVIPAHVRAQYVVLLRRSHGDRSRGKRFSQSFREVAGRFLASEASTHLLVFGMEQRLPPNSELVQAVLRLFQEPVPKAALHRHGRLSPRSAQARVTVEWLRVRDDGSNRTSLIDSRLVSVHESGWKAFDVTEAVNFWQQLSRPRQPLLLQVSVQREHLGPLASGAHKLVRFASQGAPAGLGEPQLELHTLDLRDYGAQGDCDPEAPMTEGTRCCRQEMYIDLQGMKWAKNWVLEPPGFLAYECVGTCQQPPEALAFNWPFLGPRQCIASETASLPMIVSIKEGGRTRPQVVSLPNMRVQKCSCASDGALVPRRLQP

[14] = molecular target: Calmodulin-1 (Homo sapiens) (UniProt P0DP23); experiment: CALM1 binders on microarrays, EGTA buffer, profiling panel, biochemical, small-molecule microarray, Cy5-labelled CALM1 (AID 1111); settings: Cy5-CALM1 binding fluorescence, higher = more signal;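 further: labelled calmodulin applied in Tris saline Tween buffer holding calcium plus EGTA and DTT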
[15] = molecular target: Calmodulin-1 (Homo sapiens) (UniProt P0DP23); experiment: calcium-bound CALM1 binders on microarrays, profiling panel, artefact control for SMM control-protein annotation, biochemical, small-molecule microarray, Cy5-labelled CALM1, plus calcium (AID 1112); settings: Cy5-CALM1 binding fluorescence, higher = more signal;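 further: score merges spot fluorescence with signal to noise from triplicate slides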
[16] = small-molecule microarray binders of probe aWnt5a, primary screen, biochemical, biotinylated probe, 635/667 nm fluorescence (AID 1113); settings: higher = more signal;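 further: score merges 667 nm fluorescence intensity with signal-to-noise per printed feature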
[17] = small-molecule microarray binders of probe aShh, primary screen, biochemical, biotinylated probe, 635/667 nm fluorescence (AID 1114); settings: higher = more signal;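 further: probe is biotin-labelled aShh protein from a stem cell growth factor screen; measures binding of labelled protein to compounds printed on the slide; score merges feature fluorescence at 667 nm with signal-to-noise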
[18] = small-molecule microarray binders of probe aNog, primary screen, biochemical, biotinylated probe, 635/667 nm fluorescence (AID 1115); settings: higher = more signal;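 further: probe is biotinylated aNog protein used at 0.15 µg/mL for 1 h at 4 C; z-score combines 667 nm fluorescence of each spot with its signal to noise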
[19] = molecular target: Torsin-1A-interacting protein 1 (Homo sapiens) (UniProt Q5JTV8); experiment: LAP1 binders from COS7 cell lysate, primary screen, small-molecule microarray, 635/667 nm fluorescence (AID 1116); settings: COS7-hLAP1 lysate binding, 635 nm fluorescence, higher = more signal
Chain of Torsin-1A-interacting protein 1 (Homo sapiens) (Q5JTV8 whole entry, looked up): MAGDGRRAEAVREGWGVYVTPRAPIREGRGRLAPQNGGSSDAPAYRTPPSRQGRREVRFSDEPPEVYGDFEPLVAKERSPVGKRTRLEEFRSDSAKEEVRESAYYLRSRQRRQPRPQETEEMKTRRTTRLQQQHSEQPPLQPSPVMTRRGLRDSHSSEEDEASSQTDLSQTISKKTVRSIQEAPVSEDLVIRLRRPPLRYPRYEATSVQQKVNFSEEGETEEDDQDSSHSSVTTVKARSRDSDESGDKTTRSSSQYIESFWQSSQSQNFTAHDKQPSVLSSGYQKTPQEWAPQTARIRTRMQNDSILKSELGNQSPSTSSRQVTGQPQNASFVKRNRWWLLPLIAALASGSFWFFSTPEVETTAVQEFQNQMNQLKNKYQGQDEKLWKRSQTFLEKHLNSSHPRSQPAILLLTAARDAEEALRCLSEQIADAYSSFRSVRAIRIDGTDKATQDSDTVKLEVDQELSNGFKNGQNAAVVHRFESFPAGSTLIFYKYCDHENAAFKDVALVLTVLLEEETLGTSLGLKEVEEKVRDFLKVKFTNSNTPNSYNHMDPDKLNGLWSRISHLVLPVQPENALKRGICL

[20] = molecular target: Alpha-bungarotoxin (Bungarus multicinctus) (UniProt P60615); experiment: alpha-bungarotoxin binders on microarray, profiling panel, artefact control for SMM control protein annotation, biochemical, small-molecule microarray, Alexa647 label, 635/667 nm fluorescence (AID 1117); settings: alpha-BTX-A647 binding fluorescence, higher = more signal
Chain of Alpha-bungarotoxin (Bungarus multicinctus) (P60615 whole entry, looked up): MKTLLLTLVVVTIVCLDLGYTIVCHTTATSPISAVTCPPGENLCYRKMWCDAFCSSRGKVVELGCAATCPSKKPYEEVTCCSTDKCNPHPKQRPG

| SMILES | composite z-score [1] | composite z-score [2] | composite z-score [3] | z-score [4] | composite z-score [5] | composite z-score [6] | composite z-score [7] | composite z-score [8] | composite z-score [9] | composite z-score [10] | composite z-score [11] | z-score [12] | composite z-score [13] | composite z-score [14] | composite z-score [15] | composite z-score [16] | composite z-score [17] | composite z-score [18] | composite z-score [19] | composite z-score [20] |
| --- | --- | --- | --- | --- | --- | --- | --- | --- | --- | --- | --- | --- | --- | --- | --- | --- | --- | --- | --- | --- |
| COc1ccc([Si](C)(C)[C@H]2[C@H](CC(=O)N3Cc4ccccc4C[C@H]3CO)O[C@@]3(C(=O)N(Cc4cccc(N5C(=O)COc6ccccc65)c4)c4ccccc43)[C@@H]2C)cc1 | 1.18 | -0.225 | -0.261 | -1.72 (inactive) | 0.818 | 0.52 | 1.13 | 1.26 | 1.12 | 1.23 | 0.354 | -3.73 | 0.818 | 0.191 | -0.185 | 0.0094 | 0.0637 | -0.0118 | 0.7 | 1.87 |
| O=C1c2ccccc2[C@](Cc2ccccc2I)(C(=O)O)[C@H](c2ccc(CO)cc2)N1Cc1ccccc1Cl | 0.96 | 0.815 | 1.06 | 0.0252 (inactive) | 0.235 | -0.0679 | -0.197 | 0.521 | 0.697 | 0.623 | 1.15 | -0.219 | -0.0287 | 1.56 | 0.586 | -0.163 | -0.189 | 0.195 | 0.957 | 2.29 |
| COC(=O)C(CC#Cc1ccc2c(c1)[C@]1(C(=O)N2)[C@H](C(N)=O)[C@H]2C(=O)O[C@H](c3ccccc3)[C@H](c3ccccc3)N2[C@@H]1c1ccc(O)cc1)C(=O)OC | 1.12 | -0.608 | -0.0947 | 0.0733 (inactive) | -0.519 | -1.15 | -1.1 | -1.28 | -0.591 | -1.15 | -1.74 | -0.152 | -1.19 | -0.351 | 0.221 | -0.359 | 0.373 | -0.446 | 0.659 | -0.243 |
| C=CCN1C(=O)[C@@]2(O[C@@H](CCO)[C@H]([Si](C)(C)c3ccc(OC)cc3)[C@H]2C)c2cc(N(C=O)c3ccccc3)ccc21 | 0.592 | 0.235 | 0.453 | -3.43 (inactive) | 0.341 | -0.0443 | -0.131 | 0.131 | 0.0733 | 1.01 | 0.192 | -5.12 | 0.0105 | 0.905 | 1.06 | -0.0643 | -0.138 | 0.238 | 0.473 | 0.37 |
| O=C1c2ccccc2C(=O)c2cc([C@H]3Oc4ccccc4S(=O)(=O)N4CCC[C@@H]34)ccc21 | -1.12 | -0.108 | 0.461 | -0.833 (inactive) | -0.439 | -0.896 | -0.727 | -1.02 | 0.11 | 1.09 | -1.1 | -2 | -0.148 | -0.94 | 0.812 | -0.16 | -0.214 | 0.0431 | -0.749 | -0.744 |
